PubChem BioAssay (Tox21)
“And” between values parts separate entries of the source, which are not always exact repeats. Equal entries are not always repeated. Unmarked numbers belong to inactive results. Records with an inconclusive call do not appear. Where a call stands in place of a potency, no number is given. The source made the active and inactive calls. Unless noted, calls come from the whole dose curve; as a rule, active = well fitted curve in the direction sought with a large enough effect in the repeat runs; inconclusive = weak or mixed curves; inactive = no such curve, though single readings can be large; an effect the other way counts as inactive or inconclusive.

Columns and labels:
[1] = qHTS assay to identify small molecule antagonists of the glucocorticoid receptor (GR) signaling pathway - cell viability counter screen (AID 720693); note: nearly all actives have a fitted effect of over 55% in size
[2] = qHTS assay for identifying genotoxic compounds that show differential cytotoxicity against isogenic chicken DT40 cell lines with known DNA damage response pathways - wild type cell line (AID 743012); note: nearly all actives have a fitted effect of over 60% in size; note: potency is the fitted concentration of half-maximal effect
Procedure, shortened: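 Viability of DNA repair-proficient chicken DT40 cells was assessed by CellTiter-Glo luminescence following 40 h compound exposure at 37 C/5% CO2.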

[3] = qHTS assay for identifying genotoxic compounds that show differential cytotoxicity against isogenic chicken DT40 cell lines with known DNA damage response pathways - Rev3 mutant cell line (AID 743014); note: nearly all actives have a fitted effect of over 55% in size; note: potency is the fitted concentration of half-maximal effect
[4] = qHTS assay for identifying genotoxic compounds that show differential cytotoxicity against isogenic chicken DT40 cell lines with known DNA damage response pathways - Rad54/Ku70 mutant cell line (AID 743015); note: nearly all actives have a fitted effect of over 60% in size; note: potency is the fitted concentration of half-maximal effect
[5] = qHTS assay to identify small molecule antagonists of the androgen receptor (AR) signaling pathway - cell viability counter screen (AID 743033; note: nearly all actives have a fitted effect of over 45% in size)
[6] = qHTS assay to identify small molecule antagonists of the androgen receptor (AR) signaling pathway using the MDA cell line - cell viability counter screen (AID 743041; note: nearly all actives have a fitted effect of over 45% in size; note: potency is the fitted concentration of half-maximal effect)
Procedure, shortened: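 Using the breast carcinoma line MDA-kb2 AR-luc, test chemicals were co-incubated with R1881 for 16 h; CellTiter-Fluor reagent, added at 15.5 h, provided a fluorescence measure of live cells.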

[7] = target: Androgen receptor (Homo sapiens) (UniProt P10275); assay: qHTS assay to identify small molecule antagonists of the androgen receptor (AR) signaling pathway (AID 743035; active = well fitted inhibition curve with a large enough effect in the signal ratio in the repeat runs, not every such curve was filed as active; the % refers to the signal ratio; note: potency is the fitted concentration of half-maximal effect)
Chain of Androgen receptor (Homo sapiens) (P10275 whole entry, looked up): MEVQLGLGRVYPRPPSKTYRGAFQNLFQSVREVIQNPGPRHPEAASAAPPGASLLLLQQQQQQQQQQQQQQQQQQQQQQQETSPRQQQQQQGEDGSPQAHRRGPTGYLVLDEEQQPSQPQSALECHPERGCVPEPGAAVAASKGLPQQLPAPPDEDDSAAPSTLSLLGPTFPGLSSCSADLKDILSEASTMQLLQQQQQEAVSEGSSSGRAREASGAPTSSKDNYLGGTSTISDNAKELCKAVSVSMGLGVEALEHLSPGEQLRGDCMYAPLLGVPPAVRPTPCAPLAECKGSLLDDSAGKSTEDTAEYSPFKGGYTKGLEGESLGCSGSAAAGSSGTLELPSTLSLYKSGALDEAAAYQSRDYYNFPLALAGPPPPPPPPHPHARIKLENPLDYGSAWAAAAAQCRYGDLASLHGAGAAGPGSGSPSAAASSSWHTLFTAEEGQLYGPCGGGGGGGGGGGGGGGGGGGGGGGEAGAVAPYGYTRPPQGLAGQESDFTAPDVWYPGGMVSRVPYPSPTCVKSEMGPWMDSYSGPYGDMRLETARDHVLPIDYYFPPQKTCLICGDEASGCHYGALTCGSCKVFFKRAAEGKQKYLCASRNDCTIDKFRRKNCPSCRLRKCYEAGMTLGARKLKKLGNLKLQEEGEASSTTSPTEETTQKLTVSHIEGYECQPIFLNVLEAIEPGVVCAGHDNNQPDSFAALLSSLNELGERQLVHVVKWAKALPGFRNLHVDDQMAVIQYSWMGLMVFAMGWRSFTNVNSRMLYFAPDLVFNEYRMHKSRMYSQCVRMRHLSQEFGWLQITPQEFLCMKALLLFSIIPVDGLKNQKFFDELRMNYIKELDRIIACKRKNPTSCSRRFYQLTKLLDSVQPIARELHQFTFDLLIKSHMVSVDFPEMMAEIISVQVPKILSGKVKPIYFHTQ
Procedure, shortened: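 Reporter HEK293 cells were exposed to compounds and R1881 overnight (16 h, 37C); beta-lactamase activity was then quantified by FRET fluorescence.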

[8] = target: Androgen receptor (Homo sapiens) (UniProt P10275); assay: qHTS assay to identify small molecule agonists of the androgen receptor (AR) signaling pathway (AID 743036; active = well fitted activation curve with a large enough effect in the signal ratio in the repeat runs, with a control signal flat, not every such curve was filed as active; the % refers to the signal ratio)
Procedure, shortened: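 Fluorescence from a beta-lactamase FRET substrate served as read-out in AR-UAS-bla GripTite HEK293 cells. Cells were treated with DMSO-dissolved compounds for 16 h at 37C, then with LiveBLAzer B/G substrate for 2 h at room temperature.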

[9] = target: Androgen receptor (Homo sapiens) (UniProt P10275); assay: qHTS assay to identify small molecule agonists of the androgen receptor (AR) signaling pathway using the MDA cell line (AID 743040; note: nearly all actives have a fitted effect of over 20% in size)
Procedure, shortened: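 Stable MMTV-luciferase reporter in MDA-kb2 cells; note the promoter carries GR as well as AR response elements. 16 h compound treatment, 37C, 0% CO2; ONE-Glo luminescence endpoint.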

[10] = target: Androgen receptor (Homo sapiens) (UniProt P10275); assay: qHTS assay to identify small molecule antagonists of the androgen receptor (AR) signaling pathway using the MDA cell line (AID 743042; note: nearly all actives have a fitted effect of over 55% in size; note: potency is the fitted concentration of half-maximal effect)
Procedure, shortened: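 Antagonist mode: compounds plus R1881 agonist added to MDA-kb2 AR-luc cells, incubated 16 h at 37C. Luciferase reporter luminescence quantified, with multiplexed CellTiter-Fluor readout for cell viability.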

| Structure (SMILES) | Potency [1] | Potency [2] | Potency [3] | Potency [4] | Potency [5] | Potency [6] | Potency [7] | Potency [8] | Potency [9] | Potency [10] |
| --- | --- | --- | --- | --- | --- | --- | --- | --- | --- | --- |
| Nc1ccccc1S(=O)(=O)c1ccccc1 | inactive | inactive | inactive | inactive | inactive | inactive |  |  |  |  |
| Clc1ccc2c(c1)CCc1cccnc1C2=C1CCNCC1 | inactive | 5.31 µM (active) | 7.5 µM (active) | 8.41 µM (active) | inactive | inactive |  |  |  |  |
| CCCCC(CC)COC(=O)COc1ccc(Cl)cc1Cl (stereo not drawn) | inactive | inactive | inactive | inactive | inactive | inactive |  |  |  |  |
| CC1=CC[C@H](C(C)C)C=C1 | inactive | 61.1 µM (active) | 68.6 µM (active) | 61.1 µM (active) |  | inactive |  |  |  |  |
| COc1cccc(N(C)C(=S)Oc2ccc3c(c2)CCCC3)n1 | inactive | 26.6 µM (active) | 26.6 µM (active) | 26.6 µM (active) |  | inactive |  |  |  |  |
| O=C(OCCc1ccccc1)c1ccccc1 | inactive | inactive | inactive | inactive | inactive | inactive |  |  |  |  |
| CCCCCCCCO[C@@H]1O[C@H](CO)[C@@H](O)[C@H](O)[C@H]1O | inactive | inactive | inactive | inactive | inactive | inactive |  |  |  |  |
| COc1cc(Cl)ccc1Oc1ccc(Cl)cc1Cl | inactive | inactive | inactive | inactive | inactive | inactive |  |  |  |  |
| CO[C@@H]1[C@H](OC(=O)/C=C/C=C/C=C/C=C/C(=O)O)CC[C@]2(CO2)[C@H]1[C@@]1(C)O[C@@H]1CC=C(C)C | inactive | 1.9 nM (active) and 12.2 nM (active) | 2.1 nM (active) and 17.2 nM (active) | 2.7 nM (active) and 10.9 nM (active) | inactive | inactive |  |  |  |  |
| C=CC1CC2C=CC1C2 (stereo not drawn) | inactive | inactive | inactive | inactive | inactive | inactive |  |  |  |  |
| COc1ccc(C)cc1[N+](=O)[O-] | inactive | inactive | inactive | inactive | inactive | inactive |  |  |  |  |
| CC(C)O.CC(C)O.CCOC(=O)/C=C(\C)O.CCOC(=O)/C=C(\C)O.[Ti] | inactive | inactive | inactive | inactive | inactive | inactive |  |  |  |  |
| Clc1ccc(Cn2c(CN3CCCC3)nc3ccccc32)cc1 | inactive | 4.03 µM (active) | 2.54 µM (active) | 7.17 µM (active) | inactive | inactive |  |  |  |  |
| CC(C)(C)OCC1CO1 (stereo not drawn) | inactive | inactive | inactive | inactive | inactive | inactive |  |  |  |  |
| CN1CCN(C(c2ccccc2)c2ccccc2)CC1 | inactive | inactive | inactive | inactive |  | inactive | inactive | inactive | inactive | inactive |
| C=CCOC(=O)CCC1CCCCC1 | inactive | inactive | inactive | inactive | inactive | inactive |  |  |  |  |

| Structure (SMILES) | Potency [1] | Potency [2] | Potency [3] | Potency [4] | Potency [5] | Potency [6] | Potency [7] | Potency [8] | Potency [9] | Potency [10] |
| --- | --- | --- | --- | --- | --- | --- | --- | --- | --- | --- |
| Cc1c(N)cccc1[N+](=O)[O-] | inactive | inactive | inactive | inactive | inactive | inactive |  |  |  |  |
| CCN(CC)c1ccc2c(-c3ccccc3C(=O)O)c3ccc(=[N+](CC)CC)cc-3oc2c1 | inactive | 12.2 µM (active) | 8.63 µM (active) | 8.63 µM (active) |  | 24.3 µM (active) |  |  |  |  |
| O=C(Nc1ccccc1)c1ccccc1O | inactive | 48.6 µM (active) | 48.6 µM (active) | 30.6 µM (active) |  |  |  |  | inactive |  |
| O=C(Cl)c1cc(C(=O)Cl)cc(C(=O)Cl)c1 | inactive | 19.3 µM (active) | 27.3 µM (active) | 19.3 µM (active) | inactive | inactive |  |  |  |  |
| COc1ccc(C(=O)N2CCN(CC(=O)N3CCOCC3)CC2)cc1 | inactive | inactive | inactive | inactive | inactive | inactive |  |  |  |  |
| CCOC(=O)NCCOc1ccc(Oc2ccccc2)cc1 | inactive |  | 68.6 µM (active) | 61.1 µM (active) |  |  |  |  |  |  |
| NC(N)=NCCC[C@H](N)C(=O)O | inactive | inactive | inactive |  | inactive | inactive |  |  |  |  |
| CC[N+](C)(CC)CCOC(=O)C(O)(c1ccccc1)C1CCCCC1 (stereo not drawn) | inactive | inactive | inactive |  | inactive |  |  |  |  |  |
| NC(=O)C(c1ccccc1)(c1ccccc1)[C@@H]1CCN(CCc2ccc3c(c2)CCO3)C1 | inactive |  | 18.8 µM (active) | 23.7 µM (active) | inactive |  |  |  |  |  |
| Cc1nn(C)c(Oc2ccccc2)c1/C=N/OCc1ccc(C(=O)OC(C)(C)C)cc1 | inactive | 0.0022 µM (active) | 0.0024 µM (active) |  |  | 0.0077 µM (active) | 123 nM (active) | inactive | inactive | 2.4 nM (active) |
| O=C(O)C(S)C(S)C(=O)O (stereo not drawn) | inactive | inactive | inactive |  | inactive | inactive |  |  |  |  |
| CCCCCCCC#N | inactive | inactive | inactive |  |  | inactive |  |  |  |  |
| CN(C)CCCN1c2ccccc2Sc2ccccc21 | inactive | 9.02 µM (active) | 5.69 µM (active) | 10.1 µM (active) |  | inactive |  |  |  |  |
| COCC(C)OC(C)=O (stereo not drawn) | inactive | inactive | inactive |  | inactive | inactive |  |  |  |  |
| CCCCCCc1ccc(-c2ccc(C#N)cc2)cc1 | inactive | inactive |  | inactive | inactive | inactive |  |  |  |  |
